# Screening results from PubChem.
# MARV entry inh: qHTS for inhibitors of binding or entry into cells for Marburg Virus; Marburg virus pseudotyped entry inhibition, cell reporter; Potency, µM (doses to about 37.8 µM), inactives show top-dose activity change, negative = inhibition, hits mostly inhibitors; hit rate 1.8% among 300,000; AID 540276, 2011; calls by dose curve; tested in HEK293 cells; note: potency is the fitted concentration of half-maximal effect; % is set by controls: 0 for no effect and ±100 for the full control effect
# Cycloheximide cs: Cycloheximide Counterscreen for Small Molecule Inhibitors of Shiga Toxin; cell reporter, cycloheximide protein synthesis inhibition counterscreen; max response, %; hit rate 12% among 300,000; in the data active = max response mostly above about 13%, no sharp cut-off; inactive = mostly below about 14%; note: read at 38.3 µM for the half of the compounds with a filed dose; 0% is about no effect
# LASV entry inh: qHTS for Inhibitors of binding or entry into cells for Lassa Virus; hit rate 1.2% among 300,000; Potency, µM (titrated, usually from 37.9 µM), for the others: at the highest dose activity change, negative = inhibition, usual class: inhibitors; Lassa virus pseudotype entry inhibition, cell reporter; calls by dose curve; tested in HEK293 cells; note: potency is the fitted concentration of half-maximal effect; % is set by controls: 0 for no effect and ±100 for the full control effect; nearly all actives have a fitted effect of over 50% in size
# Shiga toxin inh: A qHTS for Small Molecule Inhibitors of Shiga Toxin; Vero cells, Shiga toxin protein synthesis inhibition reporter; hit rate 9.2% among 290,000; AID 2315, 2010; inhibition, % at 38.7 µM; in the data active = inhibition mostly above about 28%, no sharp cut-off; inactive = mostly below about 43%; note: 0% is about no effect
# Numbers without * were called inactive; u = inconclusive; x = no result given; + = active, no number; ! = not confirmed by another sample; [ ] = remark or other dose. Compounds with a hit are over-represented: about 12% of the library has one in this group of screens.
SMILES,MARV entry inh,Cycloheximide cs,LASV entry inh,Shiga toxin inh
Cc1nc(-c2coc3cc(OCC(=O)O)ccc3c2=O)cs1,u,-1.9,u,-15.9
CCCC(=O)Nc1ccc(-c2nc3cc(C)c(C)cc3o2)cc1,20.9%,35.5*,23.8%,119.1*
Cc1cc(C)nc(SCC(=O)n2c3c(c4ccccc42)CCCC3)n1,7.3%,-5.3,0.8%,13.4
CCOc1ccccc1-n1c(N)c(C(=O)OC)c2nc3ccccc3nc21,15.1%[46.1 µM],x,-3.3%[46.1 µM],x
O=C(CSc1nnc(-c2ccccc2F)o1)N1CCCC1,10.0%[46.1 µM],26.3*,u,85.7*
O=C(CN1C(=O)COc2ccccc21)NC1CCCC1,-10.8%[46.1 µM],-6.0,18.4%[46.1 µM],-18.0
Cc1cc(S(=O)(=O)N2c3ccc(F)cc3CCC2C)ccc1-n1cnnn1 (stereo not given),2.1%[46.1 µM],-6.3,-2.8%,-9.3
COc1ccc(CCOC(=O)c2ccc(N)c([N+](=O)[O-])c2)cc1,x,14.6,x,20.7
COc1ccc(N2CSC3=C(C#N)C(c4cccs4)CC(=O)N3C2)cc1 (stereo not given),3.5%,18.1*,-3.2%,46.5
N#Cc1nc(-c2ccc(Cl)cc2)oc1NCc1cccc2c1OCO2,7.8%,28.1,-3.4%,28.8
O=C(COc1ccc(Cl)cc1)Nc1ccc2oc(-c3ccncc3)nc2c1,-4.4%,-3.0,-13.3%,-42.1
CC(C)n1c(=O)n(CC(=O)NCC2CCCO2)c(=O)c2c3c(sc21)COC(C)(C)C3 (stereo not given),x,-3.0,x,1.0
O=C(NCC1CC1)c1ccc2c3n(nc2c1)-c1ccccc1CO3,x,30.4*,x,91.9*
O=C(c1ccccc1Cl)N1CCN(C(=O)C2CCCO2)CC1 (stereo not given),27.7%[46.1 µM],x,0.7%,x
COc1ccc([C@]23Cc4cc(C#N)ccc4[C@H](O2)c2c(cc(C)n(-c4ccccc4)c2=O)O3)cc1,2.3%[14.2 µM],x,x,x
COc1ccc(C(=O)N2CCC(c3ccncc3)CC2)cc1OC,x,x,-3.8%[46.1 µM],x
N#CCSc1ccc(-c2nc3ccccc3[nH]2)cn1,u,29.0*,u,43.8*
Cc1ccc(C(=O)NCC(=O)Nc2ccc3c(c2)OCCO3)cc1,2.4%,x,15.4%,x
Cc1cc(C(=O)CN2CCCC2)c(C)n1-c1ccc(F)cc1,-0.5%[46.1 µM],3.3,0.4%[46.1 µM],6.4
CN(C(=O)c1sc2nc(N3CCOCC3)c3c(c2c1N)CCCC3)c1ccccc1,u,9.1,3.55µM*,-3.4
CN(c1ccc(NC(=O)Nc2ccc(OC(F)(F)F)cc2)cc1)c1ccnc(Nc2cccc(S(N)(=O)=O)c2)n1,x,x,25µM*,x
COc1ccc(OC)c(Nc2nc(N)nc(CCl)n2)c1,-27.2%[46.1 µM],-1.0,u,20.4
O=C(Nc1ccccc1Cl)OC1CN2CCC1CC2 (stereo not given),u,11.9,5.4%,7.8
Cc1nn(-c2ccccc2)c(N)c1N=O,x,0.8,x,16.9
Cc1cc(OCC(=O)N2CCOCC2)ccc1[N+](=O)[O-],x,24.8*,x,57.9*
SMILES,MARV entry inh,Cycloheximide cs,LASV entry inh,Shiga toxin inh
NNC(=O)c1ccc(OCC2CC(c3ccc(Cl)cc3)=NO2)cc1 (stereo not given),u,21.8*,u,40.3*
COc1ccc(-c2c(C#N)c(N)nc3c2CCc2ccccc2-3)cc1OC,23.1µM*,-1.9,u,1.0
CCN1CCCC1CNC(=O)c1csc2c1CCCC2 (stereo not given),23.1µM*,-1.6,-14.0%,-3.1
O=C(c1cc2cc(C(F)(F)F)ccc2s1)N1CCOCC1,-1.6%[46.1 µM],35.8*,4.6%,83.7*
Cc1cccc(OCC(=O)Nc2c(C)ccc3nsnc23)c1C,0.2%[46.1 µM],x,u,x
CCc1ccc(NC(=O)COc2ccc(F)cc2C(=O)c2cnn(-c3ccccc3)c2)cc1,u,27.3*,-26.6%,+
CC(C)(O)CN(CCCNC(=S)Nc1ccccc1)C(=S)Nc1ccccc1,-3.7%,x,-20.9%,x
CC(=O)c1ccccc1NC(=O)CCCNC(=O)c1ccc(Cl)cc1,3.6%[46.1 µM],3.3,-24.5%[46.1 µM],-11.2
COc1ccc(Nc2oc(-c3ccccc3)nc2C#N)cc1,u,13.6*,-0.4%[46.1 µM],70.3*
CC(C)N(C(=S)Nc1cc(S(=O)(=O)N2CCOCC2)ccc1Cl)c1ccccc1,u,-4.2,0.2%,-1.7
O=C(/C=C/c1cccs1)N1CCCC1,20.9%[46.1 µM],15.8*,22.4%[46.1 µM],46.3*
Cc1cc(C(=O)COC(=O)c2ccccc2O)c(C)n1Cc1cccs1,0.82µM*,2.7,0.326µM*,-7.8
CCNC(=S)N/N=C/c1cc(C)ccc1C,9.5%,-1.2,-0.8%,-4.9
Cc1ccccc1-c1nnc(SCC(=O)Nc2cccc(C)c2C)o1,6.3%,-2.7,u,12.1
CC(C)(C)C1CCC(=NNC(=O)C(=O)NCc2ccco2)CC1 (stereo not given),7.9%,1.4,u,-16.8
Cc1ccccc1NC(=O)Nc1cnccn1,x,8.6,x,74.0
O=C(c1ccc(C(=O)N2CCOCC2)s1)N1CCOCC1,19.3%[46.1 µM],-0.3,0.9%,-7.9
COc1ccc(C(=O)c2cc3c(cc2[N+](=O)[O-])OCCO3)cc1,u,9.2,u,21.4
O=C(NC12CC3CC(CC(C3)C1)C2)c1cccc(OC(F)F)c1,u,42.0*,u,72.3*
COc1ccc(N(C(=O)/C=C/C(=O)Nc2cc(C)on2)C(C(=O)NC2CCCC2)c2ccccc2C)cc1 (stereo not given),9.2µM*,-3.3,u,-11.1
O=C(Nc1nnc(-c2ccccc2)s1)c1ccccc1O,1.9%[46.1 µM],12.5,u,30.3
Cc1ccc(S(=O)(=O)NC(C)(C)CN2CCNCC2)cc1,u,-2.6,-21.4%[46.1 µM],4.1
COc1ccc2c(=O)cc(C(F)(F)C(F)(F)F)oc2c1,6.5%,8.2,-2.0%,-8.7
Nc1ccc(-c2nc3c(ccc4ccccc43)[nH]2)cc1,x,25.3*,x,42.9*
CN(C(=O)c1ccc2c(c1)OCO2)C1CCCCC1,11.5%[46.1 µM],42.2*,-6.8%[46.1 µM],35.7*
SMILES,MARV entry inh,Cycloheximide cs,LASV entry inh,Shiga toxin inh
CC(C)c1ccc(NC(=O)[C@H]2CSCN2C(=O)[C@@H]2CCC(=O)N2)cc1,5.1%[46.1 µM],8.4,18.5%[46.1 µM],8.8
COc1ccc(OCCSc2nnc(-c3ccccc3)n2N)cc1,-15.7%,8.7,-2.8%,10.5
CSc1ccccc1OCc1cc(C(=O)N(C)C(C)c2nc(C)cs2)no1 (stereo not given),u,18.3*,u,20.4
CS(=O)(=O)NCCNc1ccc(C(F)(F)F)cc1[N+](=O)[O-],x,-1.0,x,-13.0
COc1ccccc1CNC(=O)c1cc2cc3ccc(Cl)cc3nc2o1,22.0%[46.1 µM],x,u,x
CCOc1ccccc1C1CC(=O)Nc2cc3c(cc21)OCCO3 (stereo not given),8.2µM*,-1.2,u,-4.7
COc1cccc(-c2onc3ccc(C(C)=O)cc23)c1,x,15.4*,x,31.3
Cn1c(/C=C/c2ccc(Br)cc2)nc2ccccc2c1=O,x,29.9*,x,20.2
O=C(N/N=C/c1cccc(Cl)c1)C1CCCC1,12.9%[46.1 µM],35.2*,-8.3%[46.1 µM],54.4*
COc1ccc(-c2cc3c(=O)n(CC(=O)NCc4cccnc4)ncn3n2)cc1,x,27.5*,x,37.1*
CCCCNC(=O)[C@H]1C[C@H]1[C@@H](O)[C@H](CO)NC(=O)[C@H](Cc1ccccc1)NC(=O)OC(C)(C)C,x,2.0,x,-2.0
NC(=O)c1ccc2c(=O)n3c(-c4cccs4)csc3nc2c1,x,24.7*,x,32.0*
Cc1ccc(N=Nc2c(N)nn(-c3ccccc3)c2N)cc1,u,63.5*,u,90.9*
O=C(Nc1cccc([N+](=O)[O-])c1)c1ccn[nH]1,-25.1%[46.1 µM],59.6*,-0.1%,76.4*
Cc1c(C(=O)Nc2cnccn2)oc2ccccc12,-1.7%,27.7*,28.5%[14.3 µM],61.0*
